ST2 inh: inhibitors of human ST2 (IL1RL1) binding to IL-33, primary screen, biochemical, AlphaLISA | Interleukin-1 receptor-like 1 (Homo sapiens), Q01638 | hit rate 2.3% among 78,000 | inhibition, % for hits at 17 µM | AlphaLISA ST2-Fc/biotin-IL-33 interaction, 1 h; in the data active = inhibition above about 30%
Target sequence (Q01638 whole entry, looked up): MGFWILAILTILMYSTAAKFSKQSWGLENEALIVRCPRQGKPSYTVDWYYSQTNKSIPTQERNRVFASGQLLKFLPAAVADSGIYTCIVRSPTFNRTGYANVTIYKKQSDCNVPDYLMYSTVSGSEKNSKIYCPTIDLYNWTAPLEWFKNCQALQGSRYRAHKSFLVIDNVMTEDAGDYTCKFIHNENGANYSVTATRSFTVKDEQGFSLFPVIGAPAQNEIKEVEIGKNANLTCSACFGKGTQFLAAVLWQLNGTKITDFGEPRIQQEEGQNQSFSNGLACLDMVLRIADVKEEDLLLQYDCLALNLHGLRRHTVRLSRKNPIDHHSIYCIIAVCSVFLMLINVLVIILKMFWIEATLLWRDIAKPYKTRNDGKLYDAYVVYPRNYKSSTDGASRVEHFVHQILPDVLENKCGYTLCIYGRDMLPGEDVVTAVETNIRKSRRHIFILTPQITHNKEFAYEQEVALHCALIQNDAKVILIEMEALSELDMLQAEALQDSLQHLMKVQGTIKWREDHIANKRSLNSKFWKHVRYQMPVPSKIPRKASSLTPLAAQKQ
* marks the source's active call; other numbers are inactive results; i = inactive; ! = a repeat was not active. Many of the other results were omitted from the sample, so hits are more common in it than they were.

SMILES | ST2 inh
COc1ccc(C(=O)NCC(=O)O)cc1 | i
O=C(O)c1ccc(CN2CCN(c3ccc([N+](=O)[O-])cc3)CC2)cc1 | i
NS(=O)(=O)c1ccc(CCNC(=O)c2cccc(N3CCCS3(=O)=O)c2)cc1 | i
Cc1cc(C)cc(N(C(=O)Cc2ccccc2)C2C=CS(=O)(=O)C2)c1 (configuration not stated) | i
O=C(CN1C(=O)S/C(=C\C=C\c2ccccc2)C1=O)Nc1ccc(C(=O)O)cc1 | 32%*
Cc1sc(N=Cc2ccc(Br)cc2)c(C#N)c1C | 55%*
c1ccc(C2=NN3COc4ccccc4C3C2)cc1 (configuration not stated) | i
O=C1Nc2ccccc2S(=O)(=O)N1c1ccc(Cl)cc1 | i
CC(C)Cc1nc(CCc2cnn(C)c2)n(-c2ccc(F)cc2)n1 | i
CSc1cccc(Sc2cc(C(=O)NCc3ccco3)c3ccccc3n2)c1 | i
COc1ccc(COC(=O)C2=C(C)NC3=C(C(=O)CC(C)(C)C3)C2c2cccc(C)c2)cc1 (configuration not stated) | i
Cc1c(C)n(CC(O)CN2CCOCC2)c2ccccc12 (configuration not stated) | i
COc1cc(/C=C2\C(=O)NC(=O)N(c3cccc(C)c3)C2=O)cc(Cl)c1O | i
N#Cc1cccc(NC(=O)O[C@@H]2CO[C@H]3[C@@H]2OC[C@@H]3Nc2nccc(-c3cccs3)n2)c1 | i
COc1ccc(CCNC(=O)C(=O)NC2CC2)cc1 | i
CCOc1cc(C=C2C(=O)OC(C)(C(C)(C)C)OC2=O)cc(I)c1O (configuration not stated) | i
O=C(CN1C(=O)/C(=C/c2ccccc2F)Sc2ccccc21)NC1CCCCCC1 | i
COc1ccc(OC)c(C2C(C(=O)Nc3ccccn3)=C(C)NC3=C2C(=O)CC(C)(C)C3)c1 (configuration not stated) | i
O=[N+]([O-])c1ccc(N=Cc2cc(Br)cc(I)c2O)cc1 | i
Cc1nn(CCCC(=O)Nc2cc(Cl)ccc2O)c(C)c1[N+](=O)[O-] | i
Cc1ccccc1C1C(C#N)=C(N)OC2=C1C(=O)CC(C)(C)C2 (configuration not stated) | i
Cc1ccc(/C=C2\C(=O)NN(c3ccc(Cl)c(Cl)c3)C2=O)s1 | i
CCOC(=O)C1C(=O)C=C(c2ccco2)CC1c1cccs1 (configuration not stated) | i
CN1C[C@@H](NC(=O)Nc2cccc(C#N)c2)C[C@H]1c1nc(Cc2ccccc2)no1 | i
O=C(Nc1ccc2oc(-c3ccncc3)nc2c1)c1ccc(-c2ccccc2)o1 | 41%*
SMILES | ST2 inh
O=C(O)CN=C(NS(=O)(=O)c1ccccc1)c1ccccc1 | 38%*
COC(=O)C1C(=O)NC(SC)=C(C#N)C1c1ccc(C)cc1 (configuration not stated) | i
O=C(Nc1ccccc1-c1ccccc1)c1ccc(Br)o1 | i
N#Cc1c(N=CN2CCCCC2)sc2c1CCCCC2 | 35%*
O=C(NS(=O)(=O)c1ccc(NS(=O)(=O)c2cccs2)cc1)c1ccccc1 | i
COc1ccc(N=Cc2c(C)c(Cl)c(C)c([N+](=O)[O-])c2O)cc1OC | i
Nc1cccc2c1C(=O)N(c1ccc(Cl)cc1)C2=O | i
CCO[C@H]1COC[C@@H]1NC(=O)CCc1scnc1C | i
COc1ccc(NC(=O)CSc2ccc3ccccc3n2)cc1 | i
CCOc1ccc(NC(=O)CC2CCCCC2)cc1 | i
CC(=O)Nc1ccc(N=Cc2nc(-c3ccc(Cl)cc3)oc2O)cc1 | 33%*
OCCOc1ccccc1OCCO | i
Fc1cccc2sc(Nc3nc(-c4ccccn4)cs3)nc12 | i
CCN(CCCNC(=O)c1cc2cc3ccc(OC)cc3nc2s1)c1ccccc1 | 31%*
Cc1ccc(Cn2cc(CCC(=O)O)c3ccccc32)cc1 | i
Cc1ccc(S(=O)(=O)N2CCN(C(=O)c3ccccc3)C2c2ccccc2)cc1 (configuration not stated) | i
CNc1cc(-c2ccc3ccccc3n2)c2cc[nH]c2n1 | 52%*
Cc1nnc(Nc2cccc(C(F)(F)F)c2)[nH]c1=O | i
COc1ccc(CC(=O)N2CC[C@@H](CC(=O)O)[C@@H](CCN3CCN(c4ccccn4)CC3)C2)cc1 | i
Cc1nc2ccccc2n1C(=O)c1ccc([N+](=O)[O-])cc1 | i
CC1(C)CC(=O)C2=C(C1)Nc1cc(C(=O)c3ccccc3)ccc1NC2c1cccs1 (configuration not stated) | i
COc1ccc(S(=O)(=O)N2C[C@@H]3C[C@H](C2)c2ccc(-c4ccc5ccccc5c4)c(=O)n2C3)cc1 | i
COCCNC(=O)[C@@H](C)[C@@H]1CC[C@@]2(C)CC[C@H](NC(=O)c3cccc(F)c3)[C@@H](C)[C@@H]2[C@H]1O | i
CCOc1ccc(C(=O)Nc2ccc3oc(-c4ccncc4)nc3c2)cc1[N+](=O)[O-] | i
OC1CCCN(Cc2ccc(Cl)cc2Cl)C1 (configuration not stated) | i
SMILES | ST2 inh
CC(C)CCOc1ccc(C(=O)NCCC(=O)O)cc1 | i
O=C(Nc1cccc2nccnc12)c1ccccc1 | i
CC1=NN(c2ccc(Cl)c(Cl)c2)C(=O)/C1=C/c1cccs1 | 54%*
COc1cccc(C2C3=C(CC(C)(C)CC3=O)Nc3nc(SCc4ccccc4)nn32)c1 (configuration not stated) | i
CCNc1nc(N2CCCC2)nc(N2CCC(Cc3ccccc3)CC2)n1 | 57%*
O=C1c2ccccc2C(=O)C1c1ccccn1 | i
COC(=O)c1ccc(C(=O)Nc2nc3ccc4sc(C)nc4c3s2)cc1 | 36%*
O=C(N1CCOC(C(F)(F)F)C1)C1(S(=O)(=O)c2ccccc2)CC1 (configuration not stated) | i
O=c1cc(-c2ccc(O)cc2)oc2c(C3OCC(O)C(O)C3O)c(O)c(C3OC(CO)C(O)C(O)C3O)c(O)c12 (configuration not stated) | i
COc1cc([N+](=O)[O-])ccc1NC(=O)C(c1ccccc1)c1ccccc1 | i
CCN1C(=O)N(CC)C2C1N(C)C(=O)N2CN1C(=O)N(C)C2C1N(CC)C(=O)N2CC (configuration not stated) | i
COc1cc(/C=C2\SC(c3ccc(C)cc3)=NC2=O)ccc1O | 62%*
COc1cc(NC(=O)C(C)(C)Oc2ccc(Cl)cc2)c(OC)cc1Cl | i
C=CCSc1nnc2n(C)c(=O)c3c(n12)-c1ccccc1CC31CCCCC1 | 38%*
CC1=NN(c2ccc(Br)cc2)C(=O)/C1=C\c1ccc(N(C)C)c([N+](=O)[O-])c1 | i
CCOC(=O)c1ccc(NC(=O)CSc2nnc3sc4ccccc4n23)cc1 | i
O=[N+]([O-])c1ccc(-c2cnc3ccccc3n2)cc1 | 31%*
OCCOc1ccccc1CN1CCOC(c2ccc(Cl)c(Cl)c2)C1 (configuration not stated) | i
CCc1ccccc1NC(=O)CN(c1cc(OC)ccc1OC)S(=O)(=O)c1ccccc1 | i
Cc1ccccc1NCC(=O)c1ccc([N+](=O)[O-])cc1 | 48%*
O[C@H]1[C@H](NCC2CCCCC2)[C@H]2CO[C@H](O2)[C@@H]1Sc1ccccc1 | i
O=C(O)c1ccc(O)c(C=Nc2ccc(Br)cc2)c1 | i
COc1ccc(C=C2C(=O)OC(C)(C(C)(C)C)OC2=O)cc1OC (configuration not stated) | i
COCc1nnc(NC(=O)c2ccccc2F)s1 | i
CC1(C)CC(=O)C2=C(C1)Nc1cc(C(=O)c3ccccc3)ccc1NC2c1ccncc1 (configuration not stated) | i
CCOc1ccc(C2CC(c3ccc(Cl)cc3)n3nc(N)nc3N2)cc1 (configuration not stated) | i
Cc1cccc(N=C2c3ccccc3-c3ncccc32)c1 | 41%*
CCCCN1C(=O)S/C(=C\c2cc(C)n(C)c2C)C1=O | 39%*

Screening results from PubChem BioAssay.
